Assay outcomes as filed in PubChem.
SW480 rerep: DNA re-replication induction in SW480 cells; SW480 DNA re-replication, Hoechst DNA content imaging, 48 h; 1.8% of 340,000 active; Potency, µM (doses to about 46.1 µM), without a hit: top-dose re-replication activation, hits mostly activators; also: % of control where 0% means no effect; nearly all actives have a fitted effect of over 55% in size
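First, 250 cells per well were seeded. Next, compound or vehicle (23 nL) was pinned in, plates sat 48 hr at 37 C. Finally Hoechst was added for 40 min before fluorescence scanning.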
MCF10A rereplic: inducers of DNA re-replication in MCF 10A breast cells | MCF 10A DNA re-replication, Hoechst nuclear intensity, 48 h | Potency, µM (series often up to 46.1 µM), inactives show top-dose activity, positive = re-replication, actives largely listed as activators | 2.9% of 350,000 active; also: % of control where 0% means no effect; nearly all actives have a fitted effect of over 50% in size
PINK1 expr mod: PINK1 expression modulation | PINK1 immunofluorescence, high-content cytometry, 24 h | Potency, µM (titrated, usually from 76.6 µM), for the others: at the top dose activation (PINK1 increase), most hits filed as activators | 0.2% of 410,000 active | AID 624263; active = well fitted activation curve with a large enough effect; inconclusive = small, poorly fitted or top-dose-only effect; cell line not stated here; also: % of control where 0% means no effect; nearly all actives have a fitted effect of over 65% in size
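Stable cell line, 250 cells/well, 12 h attachment; compounds pinned at 5 concentrations, 24 h; CCCP control. Fixed with nuclear dye, primary antibodies 12 h at 10 degrees C, secondary plus cell stain; laser-scanning cytometer read.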
KB-3-1 cytotox: kills parental KB-3-1 adenocarcinoma cells; Potency, µM (top dose mostly 46.1 µM), actives largely listed as cytotoxic; KB-3-1 viability, CellTiter-Glo ATP luminescence, 72 h; 1.4% of 400,000 active; also: % is scaled to controls: 0 for no effect and ±100 for the full control effect; nearly all actives have a fitted effect of over 60% in size
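Parental KB-3-1 adenocarcinoma cells in phenol-red-free DMEM with 10% FBS were pin-treated with compounds at several concentrations, incubated 72 h at 37 °C, and viability read by CellTiter-Glo luminescence; concentration-effect curves were fitted after normalization.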
KB-V1 MDR tox: kills drug-selected multidrug resistant KB-V1 cells; KB-V1 MDR cells viability, CellTiter-Glo, 72 h; Potency, µM (doses to about 46.1 µM), usual class: cytotoxic; 3.4% of 400,000 active; also: % is scaled to controls: 0 for no effect and ±100 for the full control effect; nearly all actives have a fitted effect of over 60% in size
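KB-V1 MDR subline cells in DMEM (phenol-red free, 10% FBS) exposed to compounds in qHTS concentration series for 72 h at 37 degrees C. Viability read by CellTiter-Glo luminescence; concentration-effect curves fitted after normalization and correction.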
Starred values were filed as active, the others as inactive; [ ] = another dose, or the depositor's remark. Rows were chosen to be rich in hits. Some 6.7% of all compounds tested hit in one or more screens of this group. Unless noted, calls follow the shape of the dose curve; as a rule, active = well fitted curve in the direction sought with a large enough effect; inconclusive = small, poorly fitted or top-dose-only effect, or another doubt; inactive = no such curve, though single readings can be large; an effect the other way counts as inactive or inconclusive. Potency is read from the fitted curve at half-maximal effect.

`COc1cc(Cn2c(-c3nonc3N)nc3ccccc32)ccc1C` gave SW480 rerep 7.1µM*, MCF10A rereplic 4µM*, PINK1 expr mod 2%, KB-3-1 cytotox 4.6µM* and KB-V1 MDR tox 5.2µM*.
O=C(c1ccc(S(=O)(=O)N2CCOCC2)cc1)N1CCN(c2ccccn2)CC1 was read as SW480 rerep -39%, MCF10A rereplic 1.5µM*, PINK1 expr mod 4%, KB-3-1 cytotox inactive and KB-V1 MDR tox inactive.
`COc1ccc(OC)c(-c2noc(CSc3nnc(-c4ccccc4)n3-c3ccccc3)n2)c1` gave PINK1 expr mod 1%, KB-3-1 cytotox inactive and KB-V1 MDR tox inactive.
`COc1ccc(N(Cc2cc(=O)[nH]c3ccccc23)C(=O)CCl)cc1` gave SW480 rerep 3.3µM*, MCF10A rereplic inconclusive, PINK1 expr mod 0%, KB-3-1 cytotox inconclusive and KB-V1 MDR tox inconclusive.
`Cc1ccc(N(CC(O)Cn2nc(C)cc2C)S(=O)(=O)c2ccc3ccccc3c2)cc1` (configuration not stated) gave SW480 rerep 7%, MCF10A rereplic 4%, PINK1 expr mod 9%, KB-3-1 cytotox inactive and KB-V1 MDR tox 5.8µM*.
For Cc1cccc(C2=NN(c3ccc(Br)cc3)[C@@H](C(=O)N3CCOC3=O)[C@@H]2c2ccc(Cl)cc2)c1 the results were SW480 rerep 8.2µM*, MCF10A rereplic inconclusive, PINK1 expr mod 5%, KB-3-1 cytotox inactive and KB-V1 MDR tox inactive.
CCN(CC(=O)Nc1c(F)cccc1F)C(=O)c1ccc(S(=O)(=O)N2CCCCCC2)cc1 was read as SW480 rerep -5%, MCF10A rereplic 2%, PINK1 expr mod 0%, KB-3-1 cytotox inactive and KB-V1 MDR tox inconclusive.
Screening CCC(C)N(C(=O)CSc1ncnc2sccc12)C1CCS(=O)(=O)C1 (configuration not stated) returned SW480 rerep 0%, MCF10A rereplic -2%, PINK1 expr mod -1%, KB-3-1 cytotox inactive and KB-V1 MDR tox inactive.
`Fc1ccc(Nc2cccc3nccnc23)cc1` gave SW480 rerep -8%, MCF10A rereplic -2%, PINK1 expr mod 2%, KB-3-1 cytotox inactive and KB-V1 MDR tox inactive.
Screening O=c1ccn(Cc2ccccc2)c(=O)n1Cc1ccccc1 returned SW480 rerep -9%, MCF10A rereplic 21µM*, PINK1 expr mod 6%, KB-3-1 cytotox inactive and KB-V1 MDR tox inactive.
`CCN(CC)c1ccc(NC(=O)COc2ccccc2C)cc1S(=O)(=O)Nc1ccccc1OC` gave SW480 rerep 3%, MCF10A rereplic -3%, PINK1 expr mod 3%, KB-3-1 cytotox inactive and KB-V1 MDR tox inconclusive.
Screening COc1ccc(C(=O)O/N=C/c2c(C(F)(F)F)nn(C)c2SCc2ccccc2Cl)cc1 returned SW480 rerep inconclusive, MCF10A rereplic inconclusive, PINK1 expr mod -1%, KB-3-1 cytotox 7.3µM* and KB-V1 MDR tox inconclusive.
`COc1ccc(NC(=O)c2cc3ccccc3o2)cc1OC` gave SW480 rerep -18%, MCF10A rereplic -2%, PINK1 expr mod 0%, KB-3-1 cytotox inactive and KB-V1 MDR tox inactive.
Screening OCC[C@H]1C[C@@H](O)[C@H](O)[C@@]2(Cc3ccccc3O2)O1 returned SW480 rerep -17%, MCF10A rereplic 0%, PINK1 expr mod 2%, KB-3-1 cytotox inactive and KB-V1 MDR tox inactive.
For Cc1cc(C(=O)NCCc2ccc(Cl)cc2)c2c(C)nn(-c3cccc(F)c3)c2n1 the results were PINK1 expr mod 2%, KB-3-1 cytotox inactive and KB-V1 MDR tox inactive.
`CSc1ccc(/C=C(\C#N)C(=O)NC2CCCCC2C)cc1` (configuration not stated) gave SW480 rerep inconclusive, MCF10A rereplic 18µM*, PINK1 expr mod -3%, KB-3-1 cytotox inconclusive and KB-V1 MDR tox 16µM*.
c1ccc2[nH]c(CSc3ncnc4c3oc3ccccc34)nc2c1 was read as SW480 rerep 6%, MCF10A rereplic inconclusive, PINK1 expr mod 1%[38.3 µM], KB-3-1 cytotox inconclusive and KB-V1 MDR tox 4.6µM*.
CCOC(=O)[C@@H](C)N(C(=O)OC(C)(C)C)S(=O)(=O)N(Cc1ccccc1)[C@@H](C(=O)OC)C(C)C was read as KB-3-1 cytotox inactive and KB-V1 MDR tox inactive.
O=C(CN1CCC(C(=O)c2ccc(F)cc2)CC1)NCc1ccccc1F was read as SW480 rerep 17%, MCF10A rereplic 0%, PINK1 expr mod 4%, KB-3-1 cytotox inconclusive and KB-V1 MDR tox 9.2µM*.
`Cc1ccc(C(=O)c2cc([N+](=O)[O-])ccc2N2CC(C)OC(C)C2)cc1` (configuration not stated) gave SW480 rerep 12µM*, MCF10A rereplic 22%, PINK1 expr mod 12%, KB-3-1 cytotox inactive and KB-V1 MDR tox inconclusive.
FC(F)(F)c1cccc(-c2nnn3c2nc(NC2CCCCC2)c2ccccc23)c1 was read as PINK1 expr mod 0%, KB-3-1 cytotox inactive and KB-V1 MDR tox inactive.
Screening CC(=O)c1cccc(Nc2nn(-c3ccc(OC(F)(F)F)cc3)nc2C(C)=O)c1 returned PINK1 expr mod 2%.
Screening CCc1cc2c(N=Nc3c(O)[nH]c4ccccc34)ncnc2s1 returned SW480 rerep -9%, MCF10A rereplic inconclusive, PINK1 expr mod inconclusive, KB-3-1 cytotox inconclusive and KB-V1 MDR tox 6.5µM*.
For CCC1CCCCN1C(=O)COc1ccc(S(=O)(=O)N2CCOCC2)cc1Cl (configuration not stated) the results were SW480 rerep -9%, MCF10A rereplic 11%, PINK1 expr mod 2%, KB-3-1 cytotox inactive and KB-V1 MDR tox inactive.
CN(c1ccccc1)S(=O)(=O)c1cccc(NC(=O)Cn2cnc3ccccc3c2=O)c1 was read as SW480 rerep -2%, MCF10A rereplic 11%, PINK1 expr mod -1%, KB-3-1 cytotox inconclusive and KB-V1 MDR tox 23µM*.
For Cc1nc(NCc2c(C)nn(C)c2Cl)sc1-c1ccn(CC2COc3ccccc3O2)n1 (configuration not stated) the results were PINK1 expr mod -1%.
`O=C(/C=C/c1cn(-c2ccccc2)nc1-c1cccnc1)c1ccco1` gave SW480 rerep inconclusive, MCF10A rereplic inconclusive, PINK1 expr mod -1%, KB-3-1 cytotox inconclusive and KB-V1 MDR tox 21µM*.
Screening COc1ccc(S(=O)(=O)N2CCCCC2c2cc(C(=O)Nc3ccc(OC)cc3C)no2)cc1 (configuration not stated) returned PINK1 expr mod 0%, KB-3-1 cytotox 18µM* and KB-V1 MDR tox inactive.
COc1ccc(OCc2nc(C#N)c(NCCCn3ccnc3)o2)cc1 was read as SW480 rerep -22%, MCF10A rereplic -5%, PINK1 expr mod 1%, KB-3-1 cytotox inactive and KB-V1 MDR tox inactive.
`CC(=O)NC(Cc1cccc(F)c1)C(=O)NC1CCN(c2ncccc2[N+](=O)[O-])CC1` (configuration not stated) gave SW480 rerep -9%, MCF10A rereplic 2%, PINK1 expr mod 1%, KB-3-1 cytotox inactive and KB-V1 MDR tox inactive.
